Test results published in PubChem BioAssay AID492998 (Southern Research Specialized Biocontainment Screening …, 2010).
About 550 (24%) of roughly 2,300 compounds were called active. No rule for the calls is given here. The list is a sample of the results. Potency and affinity values are given separately.

Assay: Vero E6 cell cytotoxicity, dose response, cytotoxicity control for non-replicating M. tuberculosis project, secondary assay (AID 492998);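 also: 100% = vehicle-treated cells and 0% = background wells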
Conditions: series mostly up to 20 µM; viability: at the top concentration

| Compound | viability |
| --- | --- |
| COC(=O)COc1ccc2c(=O)c(Oc3ccccc3)c(C)oc2c1 | 99.2% (inactive) |
| Cc1nn(C)cc1/C=N/NC(=O)c1sc2ccccc2c1Cl | 94.7% (inactive) |
| Cc1ccc(C(=O)N/N=C/c2cccc3ccccc23)cn1 | 102% (inactive) |
| Cc1[nH]nc2c1C(c1ccc(OC(=O)c3ccco3)cc1)C(C#N)=C(N)O2 (stereo unspecified) | 94.5% (inactive) |
| CCC(=O)c1ccc(OCC(=O)OCC(=O)N2CCc3ccccc3C2)cc1 | 110% (inactive) |
| O=C1NC(=O)C(=Cc2ccc(Oc3ccc([N+](=O)[O-])cc3)cc2)C(=O)N1 | 88.1% (inactive) |
| COc1ccc(/C(=N/O)C(C)(C)NO)cc1 | 87.5% (inactive) |
| CO/N=C/CC(=O)c1ccc(OC)cc1 | 89.5% (inactive) |
| C/C(=N/Nc1ccnc2cc(Cl)ccc12)c1ccc(N)cc1 | 74% (inactive) |
| CCC(C)(C)c1ccc(OCC(=O)Nc2ccncc2)cc1 | 117% (inactive) |
| O=C(Nc1nnc(-c2ccc(Cl)cc2)o1)C1=COCCO1 | 103% (inactive) |
| O=C(Nc1nnc(-c2ccc(Cl)cc2)o1)c1nc2ccccc2s1 | 99.2% (inactive) |
| O=C(COc1ccccc1)Nc1nnc(-c2ccc(Cl)cc2)o1 | 104% (inactive) |
| O=C(Nc1nnc(-c2ccc(Cl)cc2)o1)c1cccc(N2C(=O)CCC2=O)c1 | 98.3% (inactive) |
| COC(=O)COc1cccc(/C=N/NC(=O)CCSc2ccccc2)c1 | 105% (inactive) |
| Cc1ccc(-c2cc(C(F)(F)F)n3nc(C(=O)NCCCn4ccnc4)cc3n2)cc1C | 80.5% (inactive) |
| CCc1cc2c(=O)n(C(C)C(=O)OC3CCCCC3)cnc2s1 (stereo unspecified) | 88.8% (inactive) |
| CCCCn1c(O)c(/C=C2/C=CC=N2)c(=O)[nH]c1=O | 71.6% (inactive) |
| N=C1/C(=C\c2coc3ccccc3c2=O)C(=O)N=C2SC=CN12 | 94.4% (inactive) |
| CCOC(=O)C1CCN(c2nc3cc(OC)ccc3cc2C#N)CC1 | 91.1% (inactive) |
| COC(=O)c1cccc(NC(=O)COc2cccc([N+](=O)[O-])c2)c1 | 92.5% (inactive) |
| O=C(NNC1CC(=O)N(c2ccccc2)C1=O)c1ccco1 (stereo unspecified) | 104% (inactive) |
| COC(=O)c1ccc(Cn2cc(C(F)(F)F)cc([N+](=O)[O-])c2=O)cc1 | 98.5% (inactive) |
| O=C(CC1CCCCC1)NCc1ccccc1 | 86.9% (inactive) |
| Cc1nnc(N/N=C/c2ccc(-c3ccccc3F)o2)n1N | 100% (inactive) |
| COC(=O)CCn1c(C)cc(C(=O)COc2ccccc2C(N)=O)c1C | 97.8% (inactive) |

| Compound | viability |
| --- | --- |
| Clc1ccc2c(N3CCCC3)ccnc2c1 | 92.1% (inactive) |
| O=c1oc(-c2cccs2)nc2c1cnn2-c1ccccc1 | 104% (inactive) |
| Fc1ccc(-c2nn(-c3ccccc3)cc2CNCc2ccccc2)cc1 | 84.3% (inactive) |
| CSc1ccccc1C(=O)NCc1ccc(S(N)(=O)=O)cc1 | 103% (inactive) |
| Cc1[nH]n(-c2ccccc2)c(=O)c1C=Nc1cnc2ccccc2c1 | 103% (inactive) |
| O=C(COC(=O)c1ccccc1Cl)NCCC1=CCCCC1 | 103% (inactive) |
| CC(C)=CC1C(C(=O)Nc2ccc(Br)cn2)C1(C)C (stereo unspecified) | 82.3% (inactive) |
| O=C(NCCCN1CCOCC1)c1c(O)c2cc(Br)cc(Br)c2[nH]c1=O | 77.8% (inactive) |
| COc1ccc(C(CCNCc2ccc(OC(C)C)cc2)C(C)C)cc1 (stereo unspecified) | 76.2% (inactive) |
| COc1ccc(C(C)NC(=O)CCc2ccccc2)cc1 (stereo unspecified) | 108% (inactive) |
| CCOC(=O)CN1NC2(CCC(C)CC2)NC1=S (stereo unspecified) | 92.4% (inactive) |
| COc1ccc(COC(=O)CCNC(=O)c2ccc(Cl)cc2)cc1 | 103% (inactive) |
| COc1ccc(-c2[nH]ncc2CN2CCCCCCC2)c(OC)c1 | 102% (inactive) |
| Sc1oc(-c2ccccc2)cc1C=Nc1ccccc1 | 90.2% (inactive) |
| CCOC(=O)c1c(-c2ccccc2)csc1NC(=O)CCN1CCOCC1 | 90.4% (inactive) |
| CN1c2ccsc2/C(=N/Nc2ccccc2)CS1(=O)=O | 89.2% (inactive) |
| CCOC(=O)CNC(=O)CNC(=O)c1nn(-c2ccc(OC)c(Cl)c2)c(=O)c2ccccc12 | 98.3% (inactive) |
| CCOC(=O)c1ccc(NC2=CC(=O)C(=O)c3ccccc32)cc1 | 99.2% (inactive) |
| O=C(O)c1ccccc1C(=O)NNc1ccc(F)cc1 | 101% (inactive) |
| CCOC(=O)COc1cc(O)c2c(=O)cc(-c3ccccc3)oc2c1 | 101% (inactive) |
| CCOC(=O)CCNC(=O)c1ccc2nc(C3CCCCC3)oc2c1 | 103% (inactive) |
| O=C(Nc1ccc(Cl)cn1)C1COc2ccccc2O1 (stereo unspecified) | 104% (inactive) |
| COC(=O)COc1ccc2cc(-c3ccc(OC)cc3)c(=O)oc2c1 | 101% (inactive) |
| COC(=O)CN(C#N)c1nc(N(C)C)nc(N(C)C)n1 | 95.9% (inactive) |
| CC(/C=C/c1ccccc1F)=N\NC(=O)c1ccccc1 | 78.2% (inactive) |
| Cc1ccc(NC(=S)C2=C(O)c3sccc3N(C)S2(=O)=O)cc1 | 108% (inactive) |

| Compound | viability |
| --- | --- |
| Cc1ccc(OCC(=O)N2CCCc3ccccc32)cc1 | 93.3% (inactive) |
| Cc1ccc(NC(=O)CO/N=C/c2ccc(N(C)C)cc2)cc1 | 96.9% (inactive) |
| COc1ccc(C(=O)C=CNNC(=O)c2ccc(Cl)cc2)cc1 | 72% (inactive) |
| Cc1ccc(C(=O)C=CNNC(=O)c2ccccc2)cc1 | 102% (inactive) |
| O=C(COc1ccc(F)cc1)Nc1ccc2c(c1)OCCO2 | 92.4% (inactive) |
| Cc1ccc(-n2cc(CNCCc3cscn3)c(-c3ccc(F)cc3)n2)cc1 | 72.5% (inactive) |
| Cc1ccc(-n2cc(CNCCn3nc(C)cc3C)c(-c3ccc(F)cc3)n2)cc1 | 77.2% (inactive) |
| COc1ccc(OCc2n[nH]c(=S)o2)cc1 | 95.9% (inactive) |
| Cc1cccc(NC(=O)CO/N=C/c2ccc3c(c2)OCO3)c1 | 116% (inactive) |
| CCc1nnc(NC(=O)CN2CCN(Cc3ccc(F)cc3)CC2)s1 | 91.9% (inactive) |
| COC(=O)COc1ccc2c(=O)c(-c3ccccc3)coc2c1 | 107% (inactive) |
| c1ccc2cc(OCCCn3ccnc3)ccc2c1 | 99.2% (inactive) |
| C=CCc1cc(Cl)ccc1OCCCn1ccnc1 | 89% (inactive) |
| CC(C)COc1ccc(C(=O)CCN2CCCCC2)cc1 | 97.1% (inactive) |
| COc1ccc2cc(C(=O)NCc3ccccc3CN3CCCC3)ccc2c1 | 83.7% (inactive) |
| COc1ccc(C(=O)CCN2CCCCCC2)cc1 | 78.6% (inactive) |
| CC(CN1CCOCC1)OC(=O)c1ccc2c(c1)OCCO2 (stereo unspecified) | 94% (inactive) |
| Cc1ccc(NC(CC(=O)c2ccccc2)C(=O)O)cc1Cl (stereo unspecified) | 111% (inactive) |
| CC(NC(=O)OCc1ccccc1)c1ccccc1 (stereo unspecified) | 86% (inactive) |
| CC(CN1CCOCC1)OC(=O)c1ccc(Br)cc1 (stereo unspecified) | 79.2% (inactive) |
| CCCCOc1ccc(NC(=O)CN2CCN(Cc3ccccc3)CC2)cc1 | 92.7% (inactive) |
| O=S(=O)(CCN1CCN(c2ccccn2)CC1)c1ccc(Cl)cc1Cl | 96% (inactive) |
| O=C(N[C@@H]1C[C@H]2CC[C@@H]1C2)c1ccco1 | 109% (inactive) |
| Cc1ccc(NCCC(=O)c2cccs2)cc1C | 83.6% (inactive) |
